Data reported in the supplement of paper PMC6555819.

Experiments:
Assay in all cases: PBM binding z-score (relative to random genomic background probes); higher = stronger binding; sequences stand for … in GC…GCGATTGACAGCGTAGAATGAAGG
[1] = tested on: FXR:RXRa (NR concentration 270 nM, RXRa partner concentration 90 nM)
Procedure, shortened: (§1)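 The probes on custom Agilent 4×180K protein-binding microarrays were double-stranded, with 34-nt variable regions bearing direct-repeat seeds, single-nucleotide variants, half-site ablations and random human genomic background sequences. Incubation lasted 1 h with ligand-free nuclear receptor dimers in PBS pH 7.4, 2% milk, 0.02% Triton X-100, 1 mM DTT, 0.2 mg/mL BSA and 0.4 mg/ml salmon testes DNA. Antibodies against each partner (one per run) detected bound dimers, and fluorescence scans were regression-normalized. Binding z-scores take the random background probes as reference.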

[2] = tested on: LXRa:RXRa (NR concentration 270 nM, RXRa partner concentration 90 nM)
Procedure, shortened: as §1

[3] = tested on: LXRa homodimer (NR concentration 270 nM)
Procedure, shortened: as §1

[4] = tested on: LXRb:RXRa (NR concentration 270 nM, RXRa partner concentration 90 nM)
Procedure, shortened: as §1

[5] = tested on: LXRb homodimer (NR concentration 270 nM)
Procedure, shortened: as §1

[6] = tested on: PPARa:RXRa (NR concentration 270 nM, RXRa partner concentration 90 nM)
Procedure, shortened: as §1

[7] = tested on: PPARg:RXRa (NR concentration 180 nM, RXRa partner concentration 90 nM)
Procedure, shortened: as §1

[8] = tested on: PPARg:RXRa 270nM:90nM, anti-RXR (NR concentration 270 nM, RXRa partner concentration 90 nM)
Procedure, shortened: as §1

[9] = tested on: PPARg:RXRa 30nM:10nM, anti-RXR (NR concentration 30 nM, RXRa partner concentration 10 nM)
Procedure, shortened: as §1

[10] = tested on: PPARg:RXRa 90nM:30nM, anti-RXR (NR concentration 90 nM, RXRa partner concentration 30 nM)
Procedure, shortened: as §1

Row | Sequence | PBM binding z-score [1] | PBM binding z-score [2] | PBM binding z-score [3] | PBM binding z-score [4] | PBM binding z-score [5] | PBM binding z-score [6] | PBM binding z-score [7] | PBM binding z-score [8] | PBM binding z-score [9] | PBM binding z-score [10]
1 | CCTATTGGGCCACGAAAGGTCATTGATTCAGTGA | 3.94 | 5.43 | 5.04 | 4.14 | 0.248 | 4.6 | 2.92 | 4.31 | 1.71 | 3.67
2 | AGAACGAGGGCAATGAGTTGATAGAACGGGTGGC | 0.324 | 0.221 | -0.321 | -0.103 | -0.564 | 0.984 | 1.53 | 0.857 | 0.188 | 0.62
3 | ATATGTAGGTTGAGGGTCATTCAGGTTGGTTCGC | 3.26 | 3.21 | 1.56 | 3.31 | 1.32 | 4.86 | 7.99 | 7.58 | 6.69 | 7.97
4 | ACTAATAGTTGACTTAGGGCAACCGATACGACGC | 0.35 | 0.168 | 0.0838 | -0.131 | 0.352 | -0.132 | 0.962 | 0.054 | 0.137 | 0.153
5 | AGTCAAAGTTCACTAGGTAACGTGAGATTCAGCT | 4.64 | 4.79 | 2.64 | 2.71 | 0.742 | 4.57 | 7.14 | 6.33 | 3.41 | 5.47
6 | CAAACTAGGTCAAAGAGGTCAAAGTCCGTGCGTA | 6.71 | 6.33 | 6.39 | 5.91 | 2.23 | 6.17 | 8.55 | 7.69 | 6.36 | 7.64
7 | CCTACTGGGCCAAGGTCAGTGATCAGTCAAAGCA | 0.749 | 0.797 | 0.0206 | 0.924 | -0.982 | 2.46 | 2.73 | 3.3 | 0.671 | 2.45
8 | TCGAGTAGGTTAGTCGGGGCATTCAACCAACATA | 0.19 | 0.112 | 0.0145 | 0.776 | -0.298 | 0.929 | 0.00295 | 1.16 | 1.41 | 1.11
9 | CTACCTAGGTGAACAAGGTCGTTGATTACTATTC | 0.921 | 0.98 | 0.31 | 1.61 | -0.219 | 2.31 | 1.31 | 1.36 | -0.0446 | 0.717
10 | CCAGACAGGTGAGAAGATAACTCAGCCTCGATTA | 0.0426 | 0.15 | -0.0638 | -0.14 | -0.471 | -0.179 | 0.576 | -0.087 | -0.116 | 0.155
11 | GGAACGAGGGCGAGTTGATAGCAGAGTTTGATGG | -0.328 | -0.505 | -0.54 | -0.523 | -0.787 | -0.0875 | 0.373 | -0.24 | -0.495 | -0.42
12 | TAATATAGGTAAACAGGTGAAAGTCCGTAAGTTA | 0.323 | 0.622 | 0.406 | 0.745 | 0.296 | 3.34 | 5.42 | 4.89 | 2.54 | 4.16
13 | TCGAGTAGGTGACCAATGGGGCATTCAGCTTTCT | -0.0525 | -0.335 | -0.709 | -0.15 | -1.02 | 0.875 | 0.524 | 1.12 | 1.01 | 0.794
14 | AGTCAAAGTTCATCTAGGTAACGTAAGATATGCT | 6.73 | 6 | 5.07 | 3.62 | 1.73 | 4.84 | 6.6 | 6.14 | 3.3 | 5.53
15 | CGTACTAGGTCAAGGACAGTGAATCTCCGCACGC | 3.26 | 2.36 | 0.318 | 1.61 | 0.134 | 3.93 | 6.37 | 5.52 | 2.99 | 4.86
16 | ACTATTAGTTGAGACGAGGTCAACCGATAGGTTG | 3.42 | 3.7 | 2.01 | 3.53 | 0.73 | 4.15 | 1.97 | 2.35 | 0.821 | 1.85
17 | CCTAGTTGGTTAAGGTCACACACGCTATAGGTAC | 4.71 | 4.56 | 2.6 | 4.3 | 1.42 | 4.33 | 2.68 | 3.2 | 1.24 | 2.39
18 | CCTACTGGGCCATCAGGTCATTGTTATCAACGTT | 1.46 | 1.31 | 1.14 | 1.7 | -0.00639 | 2.76 | 2.54 | 3.66 | 1.36 | 2.74
19 | CTCGAAAGGTCGGGCTCAGGTGAGTATACCAAAC | 3.1 | 2.11 | -0.238 | 1.9 | 0.116 | 3.25 | 0.671 | 1.88 | -0.168 | 0.853
20 | CGAACTAGGTCATTGACAGAACAGTGAATAGTAA | 4.26 | 2.84 | 0.516 | 2 | 0.18 | 4.66 | 7.52 | 6.34 | 4.05 | 5.58
21 | ACCTCTAGGTAAAGATAGTTCAGTGAATGCAAAT | 0.216 | 3.68 | 0.25 | 0.57 | -0.307 | 0.0564 | 0.269 | 0.318 | 0.0482 | 0.178
22 | CGTCCAAGGTCAGAGAGGTTAGTGAATGCCGAGT | 5.32 | 3.46 | 0.378 | 2.89 | -0.248 | 4.18 | 2.47 | 2.56 | 0.275 | 1.48
23 | TCATATAGGTAAATGCTAGGTGAACGTCCGATCT | 0.421 | 0.682 | 0.358 | 0.608 | -0.229 | 1.36 | 1.09 | 2.06 | 3.51 | 2.65
24 | TCTCGGAGGACACGAAAGGTCAGATCTCGACATC | 3.11 | 3.81 | 3.83 | 3.85 | 0.385 | 3.44 | 1.37 | 2.81 | 3.01 | 2.77
25 | CCTGTTAGGTCAATGGTCAGCTAAAGCAGCTCGC | 3.84 | 2.92 | 0.645 | 2.06 | 1.38 | 3.49 | 3.07 | 4.36 | 2.03 | 3.91
